LMP1 NFkB inh: reduces LMP1-driven NF-kappaB luciferase signal | LMP1-induced NF-kappaB luciferase reporter cells, luminescence | inhibition, % at 12.5 µM | hit rate 0.69% among 350,000 | AID 504558; in the data active = inhibition above about 41%; inconclusive = no clear call, values can overlap the other calls
TROY NFkB inh: inhibitors of TROY-dependent NF-kB signaling; hit rate 0.98% among 360,000; inhibition, % at 10 µM; AID 1347056; Q293 LMP1-TROYcd NF-kB luciferase reporter, 4 h;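 active = compounds whose plate-normalised and pattern-corrected inhibition of the luciferase reporter signal at the single screening dose is 50% or more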
Shn3 inh set2: inhibitors of Schnurri-3 3'UTR reporter in osteoblasts. hit rate 0.52% among 360,000. Clone20 osteoblast Shn3 3'UTR firefly luciferase, 24 h. inhibition, % at 12.5 µM. AID 588674;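 active = mean inhibition of at least 75% with every replicate also reaching 75%; inconclusive = mean inhibition at least 75% but some replicate below; inactive = mean inhibition below 75%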
MITF TRPM1 inh: inhibitors of MITF-driven TRPM1 promoter in melanoma cells; SK-MEL-5 TRPM1 promoter luciferase, 24 h; inhibition, % at 12.5 µM; hit rate 0.83% among 330,000; AID 488899;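 active = mean inhibition across replicates of 60% or more, whatever share of single replicates reaches that level; inconclusive = some that reach 60%, reason not given; inactive = mean inhibition across replicates below 60%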
Peg3 prom inh-1: Peg3 promoter activity inhibition; HeLa PEG-Prom luciferase reporter, luminescence, overnight; inhibition, % at 20 µM; hit rate 1.7% among 360,000;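 active = inhibition of at least 50% at 20 µM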
TWEAK Fn14 block: inhibitors of TWEAK-Fn14 interaction signaling | hit rate 2% among 360,000 | TWEAK-stimulated Fn14 reporter cells, luciferase luminescence, 8 h | inhibition, % at 10 µM | AID 1159606; in the data active = inhibition above about 50%
Peg3 prom inh-2: confirmation of Peg3 promoter inhibitors; hit rate 84% among 1,300; shares compounds with Peg3 prom inh-1; HeLa PEG-Prom luciferase reporter, luminescence, overnight; inhibition, % at 20 µM;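 active = at 20 µM dose, 40% or more inhibition averaged across four replicates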
Large screens that a line does not name were inactive (follow-up assays come after a bar, where shown). Most compounds without a hit are left out; they make up all but 4.1% or so of the library.

COc1cc2c(=O)n(CCC(=O)NCC3CCCO3)c(=O)n(CC(=O)Nc3ccc(F)cc3)c2cc1OC (configuration not stated)	none
N#CC(C#N)=C1C=CC=CN1/C(=C\c1ccco1)C(=O)c1ccc(Cl)cc1	TROY NFkB inh 86, Shn3 inh set2 97, MITF TRPM1 inh 90, Peg3 prom inh-1 104, TWEAK Fn14 block 97 | Peg3 prom inh-2 100
CCn1ncc(Br)c1C(=O)Nc1ccc(F)c([N+](=O)[O-])c1	none
CN(C(=O)COC(=O)/C=C/c1cccc([N+](=O)[O-])c1)C1CCS(=O)(=O)C1 (configuration not stated)	Peg3 prom inh-1 51 | Peg3 prom inh-2 62
CCOC(=O)C1=CCN(S(=O)(=O)c2ccccc2Cl)C1c1ccccc1 (configuration not stated)	none (no result: LMP1 NFkB inh, MITF TRPM1 inh)
COC(=O)C1=C(C)N(Cc2ccccc2)C(=NCCc2cccnc2)N[C@H]1c1ccccc1	none
COc1cccc(-c2cccc(-c3nc(C(=O)Nc4ccc(-c5ccccc5)cc4)cc4c3[C@H](CCO)N(S(=O)C(C)(C)C)C4)c2)c1 (some centres not stated)	Peg3 prom inh-1 78 (no result: LMP1 NFkB inh, MITF TRPM1 inh) | Peg3 prom inh-2 inactive
CC(C)n1cc(CN2CCC(C(=O)Nc3cccc(-c4cccc(Cl)c4)c3)CC2)cn1	Peg3 prom inh-1 111 | Peg3 prom inh-2 98
Cn1cccc1Cc1nnc(SCC(=O)N2CCCc3ccccc32)n1-c1ccc(F)cc1	none
CCC(C(=O)NCc1cccnc1)n1nc(C)n2c(cc3occc32)c1=O (configuration not stated)	none
COC1=C(Br)C(=O)c2ncccc2C1=O	MITF TRPM1 inh 65, Peg3 prom inh-1 100 | Peg3 prom inh-2 99
CC1CCCN(CCOc2ccc3ccccc3c2Br)C1 (configuration not stated)	none
Cc1cc(C)c(S(=O)(=O)ON2C(=O)c3ccccc3C2=O)cc1C	Peg3 prom inh-1 70 | Peg3 prom inh-2 41
CCCCCCCCNCCS(=O)(=O)NCc1ccc(OC)cc1	Peg3 prom inh-1 56 | Peg3 prom inh-2 68
COc1ccc(/C=N/OCC(=O)Nc2cc(C)on2)cc1OC	none
COC1CC(C)C(OC)c2cc(O)cc(c2O)NC(=O)C(C)=CC=CC(C)C(OC(N)=O)C(C)=CC(C)C1OC (configuration not stated)	LMP1 NFkB inh 48, MITF TRPM1 inh 72, Peg3 prom inh-1 57 | Peg3 prom inh-2 48
CC(=O)Nc1ccc(S(=O)(=O)N(Cc2ccco2)Cc2cc3ccccc3[nH]c2=O)cc1	Peg3 prom inh-1 60 | Peg3 prom inh-2 55
COc1ccccc1NCC(O)COc1ccc(C(C)(C)C)cc1 (configuration not stated)	none
O=C(CN1CCOCC1)Nc1ccccc1C(=O)Nc1ccccc1	none
CCN1CCN(CC(O)COC(c2ccccc2)c2ccccc2C)CC1 (configuration not stated)	none
CCc1nc2sc3c(c2c(=O)n1CCO)CCC3	none
COc1cc(NC(=O)c2cccc(C)c2)ccc1NC(=O)c1cc2ccccc2o1	Peg3 prom inh-1 60 | Peg3 prom inh-2 50
O=C(Nc1cccc(C(F)(F)F)c1)C1CC(=O)N(Cc2ccco2)C1 (configuration not stated)	none (no result: MITF TRPM1 inh)
c1ccc(-c2ncc(CSc3nncn3-c3ccccc3)s2)cc1	none
N[C@H]1C(O)O[C@H](CO)[C@@H](O)[C@@H]1O (some centres not stated)	none
CC(C)CCC1(CCNC(=O)c2cccs2)CCOC(C)(C)C1 (configuration not stated)	none
Cc1ccc2c(c1)COc1c3ccc(C(=O)O)cc3nn1-2	MITF TRPM1 inh 70, Peg3 prom inh-1 89, TWEAK Fn14 block 81 | Peg3 prom inh-2 inactive
Cc1ccccc1-c1nc(CN2CCC(C(=O)NC3CCN(Cc4ccccc4)CC3)CC2)c(C)o1	Peg3 prom inh-1 56 | Peg3 prom inh-2 inactive
Cc1ccc(-c2nc3ncccc3o2)cc1NC(=O)Cc1ccc(Cl)cc1	Peg3 prom inh-1 51 | Peg3 prom inh-2 inactive
c1ccc(-c2cc(-c3nc4ccccc4[nH]3)c3ccccc3n2)cc1	Peg3 prom inh-1 81, TWEAK Fn14 block 55 | Peg3 prom inh-2 89
Cc1cc(NC(=O)CN2C(=O)[C@@H]3[C@H](C2=O)[C@@H]2C[C@H]3C(Br)C2Br)no1 (some centres not stated)	none
CCN1C/C(=C/c2ccc(N3CCOCC3)cc2)C(=O)/C(=C/c2ccc(N3CCOCC3)cc2)C1	MITF TRPM1 inh 93, Peg3 prom inh-1 101 | Peg3 prom inh-2 97
CC(C)N(C(=O)[C@H]1C[C@H](CC(=O)NCC23CC4CC(CC(C4)C2)C3)C(=O)N2CCc3c([nH]c4ccc(Cl)cc34)[C@]12C)C(C)C	Peg3 prom inh-1 63, TWEAK Fn14 block 54 | Peg3 prom inh-2 43
COc1cccc(NC(=O)CN(C)C(=O)c2cccnc2Nc2cccc(C(F)(F)F)c2)c1	Peg3 prom inh-1 69 | Peg3 prom inh-2 73
Cc1ccccc1OCC(O)CNC1CCC(NCC(O)COc2ccccc2C)CC1 (configuration not stated)	Shn3 inh set2 97, MITF TRPM1 inh 99, Peg3 prom inh-1 101 | Peg3 prom inh-2 99
CC(=O)Nc1ccc(S(=O)(=O)N(Cc2cccnc2)Cc2cc3ccccc3[nH]c2=O)cc1	Peg3 prom inh-1 56 | Peg3 prom inh-2 46
COc1ccc(N(Cc2cc3cc(OC)ccc3[nH]c2=O)S(=O)(=O)c2ccc(NC(C)=O)cc2)cc1	Peg3 prom inh-1 62 | Peg3 prom inh-2 61
COC(=O)c1ccc(NC(=O)c2cccc(N3C(=O)CCC3=O)c2)cc1	none
Cc1ccc2nc(Nc3nc(-c4ccccc4)cc(=O)[nH]3)nc(C)c2c1	none (no result: TROY NFkB inh)
COc1ccc(/C=N/NC(=O)c2ccn[nH]2)cc1COc1ccc([N+](=O)[O-])c(C)c1	none (no result: LMP1 NFkB inh, MITF TRPM1 inh)
Nc1ccn([C@@H]2O[C@H](CNCc3cc(Br)ccc3OCc3ccccc3)[C@@H](O)[C@H]2O)c(=O)n1	none (no result: MITF TRPM1 inh)
CC(C)c1nc(SCC(=O)Nc2ccc(C(=O)O)cc2)c2c3c(sc2n1)CCCC3	none
Cc1ccc(-n2cc(CNCCCn3ccnc3C)c(-c3ccc(F)cc3)n2)cc1	MITF TRPM1 inh 72, Peg3 prom inh-1 112 | Peg3 prom inh-2 98
O=Nc1c(O)ccc2cc(S(=O)(=O)O)ccc12	Peg3 prom inh-1 62 | Peg3 prom inh-2 68
CN(C)c1ccc(Nc2nc(N)c3ccccc3n2)cc1	LMP1 NFkB inh 70, TROY NFkB inh 67, Peg3 prom inh-1 63, TWEAK Fn14 block 95 | Peg3 prom inh-2 65
COC(=O)C1=C(NC(=O)c2ccccc2[N+](=O)[O-])CCS1	none
COc1ccc(NC(=O)N(C)[C@H]2C[C@H]3c4[nH]c5ccc(-c6cccc(C)c6)cc5c4CCN3C[C@H]2[C@H](C)O)cc1	Peg3 prom inh-1 92 (no result: MITF TRPM1 inh) | Peg3 prom inh-2 53
Cc1ccn2c(=O)nc(SCC(=O)N3CCN(c4ccccc4)CC3)nc2c1	none
O=C(O)c1ccc(/C=N/Nc2ccc(Cl)nn2)cc1	none
Cc1cc(C)c([N+](=O)[O-])cc1NCC(=O)N1CCN(c2ccccc2)CC1	none
CCCCNC(=O)NCc1cnn(C)c1C	none
COc1cc2[nH]c(=S)n(NC(=O)CC(C)C)c(=O)c2cc1OC	none
COC(=O)c1cc(=O)n(Cc2ccco2)c(=Nc2ccc(F)cc2)s1	Peg3 prom inh-1 82, TWEAK Fn14 block 56 (no result: MITF TRPM1 inh) | Peg3 prom inh-2 84
O=c1nc2n(c3c4c(sc13)CCC4)CCC2	none

High-throughput results as filed in PubChem.
